In paper PMC5540273 (PLoS ONE, 2017):

Each molecule was assayed on T1, CDC2L1. Settings: concentration: 1 μM, replicates: in singlicate; n = 1.
T1 construct: gene CDK11B
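Further: KINOMEscan kinase panel screen.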

Which “%Inh” value does the source give for COc1cc(Nc2ncc3c(C)nc(-c4cc5ccccc5[nH]4)n3n2)cc(OC)c1OC [GW869516] here?
Its value is 5%.

How did the “%Inh” value turn out when Cc1ccc(C)c(NC(=O)NC2CCN(c3ccnc(Nc4ccc(F)cc4)n3)C2)c1 (stereo not drawn) [GSK1379720] was run?
The value was 0%.

c1ccc(Oc2ccc(Nc3ccnc4cc(-c5ccc(CNCCN6CCOCC6)o5)ccc34)cc2)nc1 [GW567145] was tested. Which “%Inh” value did it give?
The value was 0%.

For COc1cc(Nc2nccc(-c3c(-c4cccc(NC(=O)c5c(F)cccc5F)c4)nn4ncccc34)n2)cc(OC)c1OC [GSK327238], which “%Inh” value is on record?
Its value is 16%.

With COc1cc(Nc2nccc(N3CCC(NC(=O)Nc4cccc(C(C)=O)c4)C3)n2)cc(OC)c1OC (stereo not drawn) [GSK1379753] as the molecule, how does the “%Inh” value read?
The value was 0%.

How did the “%Inh” value turn out when Cl.Cl.NCC(NCc1ccc(-c2ccnc3[nH]ccc23)s1)c1ccccc1 (stereo not drawn) [GSK1321565] was run?
The value was 0%.

With Oc1cc(Nc2ccnc3cc(I)ccc23)ccc1F [GW552771] as the molecule, how does the “%Inh” value read?
Its value is 0%.

With Cc1ccc(C(=O)Nc2ccc(Nc3ccnc4cc(-c5nccs5)ccc34)cc2O)cc1.Cl [GW494702] as the molecule, how does the “%Inh” value read?
The value was 0%.

For C[C@@H]1CC[C@@H](C(=O)Nc2ccccc2)CN1c1cc(-c2ccc3c(N)n[nH]c3c2)nc(N)n1 [GSK2286062], which “%Inh” value is on record?
Its value is 7%.

Nc1ncc(-c2cccnc2)c2scc(-c3ccc4c(c3)CCN4C(=O)Cc3ccccc3)c12 [GSK683281] was tested. Which “%Inh” value did it give?
Its value is 0%.

With Cl.c1ccc(-c2ccc3c(Nc4ccc5[nH]ccc5c4)ccnc3c2)nc1 [GW440138] as the molecule, how does the “%Inh” value read?
Its value is 0%.

Which “%Inh” value does the source give for CCn1c(-c2nonc2N)nc2c(C#CC(C)(C)O)nc(OC[C@H](N)c3ccccc3)cc21 [GSK943949] here?
Its value is 0%.

How did the “%Inh” value turn out when Cn1cc(-c2ccc3c(c2)CCN3C(=O)Cc2cccc(F)c2)c2c(N)ncnc21 [GSK2603358] was run?
Its value is 0%.

For O=C(Nc1cccc(-c2nn3ncccc3c2-c2ccnc(Nc3ccccc3)n2)c1)c1c(F)cccc1F [GSK198271], which “%Inh” value is on record?
Its value is 0%.

For COc1cc(Nc2nccc(-c3c(-c4cccc(NC(=O)c5c(F)cccc5F)c4)nn4ccccc34)n2)cc(OC)c1OC [GSK323521], which “%Inh” value is on record?
Its value is 0%.

For FC(F)(F)c1ccc(/C=C/c2cncnc2Nc2ccc3[nH]c(Cc4ccccc4)nc3c2)cc1 [GW709199], which “%Inh” value is on record?
The value was 0%.

With CC(C)(C)c1ccc2nccc(Nc3cccc(O)c3)c2c1 [GW856795] as the molecule, how does the “%Inh” value read?
Its value is 0%.

For CCc1ccc(-c2ccc3c(c2)-c2c(cnn2C)S(=O)(=O)N3C)cc1, which “%Inh” value is on record?
Its value is 0%.

For COc1cccc(C2=C(Nc3ccc(Cl)c(C(=O)O)c3)C(=O)NC2=O)c1 [SB-390769], which “%Inh” value is on record?
Its value is 0%.

For NCCCC(NC(=O)c1cc(Br)c(-c2ccnc3[nH]ccc23)s1)c1ccccc1.O=C(O)C(F)(F)F.O=C(O)C(F)(F)F (stereo not drawn) [GSK1287544], which “%Inh” value is on record?
Its value is 0%.

COC(=O)Nc1nc2ccc(Oc3ccc(NC(=O)Nc4cc(C(F)(F)F)ccc4F)cc3)cc2n1C.Cl [GW692089] was tested. Which “%Inh” value did it give?
Its value is 0%.

Which “%Inh” value does the source give for CC(C)c1nc(-c2cccc(NS(=O)(=O)c3c(F)cccc3F)c2F)c(-c2ccnc(Nc3ccc(N4CCOCC4)nc3)n2)s1 [GSK2008607] here?
Its value is 12%.

With COCCOCCOc1cc2ncc3c4ccc(C#N)cc4[nH]c3c2cc1OC as the molecule, how does the “%Inh” value read?
The value was 0%.

How did the “%Inh” value turn out when Fc1ccc(-c2ncn(C3CCNCC3)c2-c2ccnc(Oc3ccc(-c4ccccc4)cc3)n2)cc1 [SB-245391] was run?
The value was 11%.

With c1ccc(-c2cnc3nccnn23)cc1 [AH20685] as the molecule, how does the “%Inh” value read?
The value was 0%.

COc1cccc(-c2ccc3c(NC(=O)C4CC4)n[nH]c3n2)c1 [SB-710903] was tested. Which “%Inh” value did it give?
Its value is 0%.

These molecules were tested on CDC2L2. Settings: concentration: 1 μM, replicates: in singlicate; n = 1.

COc1cccc(C(=O)Nc2cccc(Oc3ccc4nc(NC(=O)C5CC5)cn4n3)c2)c1 was tested. Which “%Inh” value did it give?
Its value is 17%.

Cl.Cl.NCC(NC(=O)c1cc(-c2ccccc2)c(-c2ccnc3[nH]ccc23)s1)c1ccccc1 (stereo not drawn) [GSK1321561] was tested. Which “%Inh” value did it give?
The value was 11%.

CC(=O)Nc1nc2cnc(Nc3cc(NC(=O)c4cccc(C5(C#N)CC5)c4Cl)ccc3C)nc2s1 was tested. Which “%Inh” value did it give?
The value was 33%.

How did the “%Inh” value turn out when COc1cccc(NC(=O)NC2CCN(c3ccnc(Nc4cc(OC)c(OC)c(OC)c4)n3)C2)c1 (stereo not drawn) [GSK1379763] was run?
Its value is 10%.

For COc1cc2c(cc1OCCN1CCNCC1)ncc1c3ccc(C#N)cc3[nH]c21, which “%Inh” value is on record?
The value was 0%.

With CSc1cccc2c(-c3ccncn3)c(-c3ccc(F)cc3)nn12 [GW514786] as the molecule, how does the “%Inh” value read?
The value was 17%.

How did the “%Inh” value turn out when Cn1cc(-c2ccc3c(c2)CCN3C(=O)Cc2cccc(Cl)c2)c2c(N)ncnc21 [GSK2606590] was run?
The value was 18%.

CCS(=O)(=O)c1ccc(OC)c(Nc2nccc(-c3c(-c4cccc(NC(=O)c5c(F)cccc5F)c4)nn4ncccc34)n2)c1 [GSK326180] was tested. Which “%Inh” value did it give?
The value was 15%.

For CCn1c(-c2nonc2N)nc2c(C#CC(C)(C)O)ncc(OCCCCN)c21.O=C(O)C(F)(F)F.O=C(O)C(F)(F)F [GSK507274], which “%Inh” value is on record?
Its value is 0%.

How did the “%Inh” value turn out when O=C(Nc1cccc(-c2nn3ccccc3c2-c2ccnc(Nc3cccc(C(F)(F)F)c3)n2)c1)c1c(F)cccc1F [GSK292658] was run?
Its value is 0%.

Which “%Inh” value does the source give for CN(c1ccc(NC(=O)Nc2cc(C(F)(F)F)ccc2F)cc1)c1ccnc(Nc2ccc(S(N)(=O)=O)cc2)n1 [GW809893] here?
The value was 94%.

For COc1cc(Nc2ncc3c(C)nc(-c4cc5ccccc5[nH]4)n3n2)cc(OC)c1OC [GW869516], which “%Inh” value is on record?
The value was 8%.

For Cc1ccc(C)c(NC(=O)NC2CCN(c3ccnc(Nc4ccc(F)cc4)n3)C2)c1 (stereo not drawn) [GSK1379720], which “%Inh” value is on record?
The value was 0%.

c1ccc(Oc2ccc(Nc3ccnc4cc(-c5ccc(CNCCN6CCOCC6)o5)ccc34)cc2)nc1 [GW567145] was tested. Which “%Inh” value did it give?
The value was 5%.

For COc1cc(Nc2nccc(-c3c(-c4cccc(NC(=O)c5c(F)cccc5F)c4)nn4ncccc34)n2)cc(OC)c1OC [GSK327238], which “%Inh” value is on record?
Its value is 15%.

For COc1cc(Nc2nccc(N3CCC(NC(=O)Nc4cccc(C(C)=O)c4)C3)n2)cc(OC)c1OC (stereo not drawn) [GSK1379753], which “%Inh” value is on record?
The value was 14%.

How did the “%Inh” value turn out when Cl.Cl.NCC(NCc1ccc(-c2ccnc3[nH]ccc23)s1)c1ccccc1 (stereo not drawn) [GSK1321565] was run?
Its value is 23%.

How did the “%Inh” value turn out when Oc1cc(Nc2ccnc3cc(I)ccc23)ccc1F [GW552771] was run?
Its value is 0%.

Which “%Inh” value does the source give for Cc1ccc(C(=O)Nc2ccc(Nc3ccnc4cc(-c5nccs5)ccc34)cc2O)cc1.Cl [GW494702] here?
The value was 0%.

Which “%Inh” value does the source give for C[C@@H]1CC[C@@H](C(=O)Nc2ccccc2)CN1c1cc(-c2ccc3c(N)n[nH]c3c2)nc(N)n1 [GSK2286062] here?
The value was 20%.

Which “%Inh” value does the source give for Nc1ncc(-c2cccnc2)c2scc(-c3ccc4c(c3)CCN4C(=O)Cc3ccccc3)c12 [GSK683281] here?
The value was 8%.

With Cl.c1ccc(-c2ccc3c(Nc4ccc5[nH]ccc5c4)ccnc3c2)nc1 [GW440138] as the molecule, how does the “%Inh” value read?
Its value is 7%.

With CCn1c(-c2nonc2N)nc2c(C#CC(C)(C)O)nc(OC[C@H](N)c3ccccc3)cc21 [GSK943949] as the molecule, how does the “%Inh” value read?
The value was 0%.

For Cn1cc(-c2ccc3c(c2)CCN3C(=O)Cc2cccc(F)c2)c2c(N)ncnc21 [GSK2603358], which “%Inh” value is on record?
The value was 21%.

For O=C(Nc1cccc(-c2nn3ncccc3c2-c2ccnc(Nc3ccccc3)n2)c1)c1c(F)cccc1F [GSK198271], which “%Inh” value is on record?
Its value is 18%.

How did the “%Inh” value turn out when COc1cc(Nc2nccc(-c3c(-c4cccc(NC(=O)c5c(F)cccc5F)c4)nn4ccccc34)n2)cc(OC)c1OC [GSK323521] was run?
Its value is 14%.

FC(F)(F)c1ccc(/C=C/c2cncnc2Nc2ccc3[nH]c(Cc4ccccc4)nc3c2)cc1 [GW709199] was tested. Which “%Inh” value did it give?
The value was 0%.

With CC(C)(C)c1ccc2nccc(Nc3cccc(O)c3)c2c1 [GW856795] as the molecule, how does the “%Inh” value read?
Its value is 0%.

With CCc1ccc(-c2ccc3c(c2)-c2c(cnn2C)S(=O)(=O)N3C)cc1 as the molecule, how does the “%Inh” value read?
The value was 0%.

How did the “%Inh” value turn out when COc1cccc(C2=C(Nc3ccc(Cl)c(C(=O)O)c3)C(=O)NC2=O)c1 [SB-390769] was run?
The value was 0%.

With NCCCC(NC(=O)c1cc(Br)c(-c2ccnc3[nH]ccc23)s1)c1ccccc1.O=C(O)C(F)(F)F.O=C(O)C(F)(F)F (stereo not drawn) [GSK1287544] as the molecule, how does the “%Inh” value read?
The value was 0%.

COC(=O)Nc1nc2ccc(Oc3ccc(NC(=O)Nc4cc(C(F)(F)F)ccc4F)cc3)cc2n1C.Cl [GW692089] was tested. Which “%Inh” value did it give?
The value was 10%.

Which “%Inh” value does the source give for CC(C)c1nc(-c2cccc(NS(=O)(=O)c3c(F)cccc3F)c2F)c(-c2ccnc(Nc3ccc(N4CCOCC4)nc3)n2)s1 [GSK2008607] here?
Its value is 47%.

With COCCOCCOc1cc2ncc3c4ccc(C#N)cc4[nH]c3c2cc1OC as the molecule, how does the “%Inh” value read?
Its value is 19%.

How did the “%Inh” value turn out when Fc1ccc(-c2ncn(C3CCNCC3)c2-c2ccnc(Oc3ccc(-c4ccccc4)cc3)n2)cc1 [SB-245391] was run?
The value was 9%.

How did the “%Inh” value turn out when c1ccc(-c2cnc3nccnn23)cc1 [AH20685] was run?
Its value is 18%.

For COc1cccc(-c2ccc3c(NC(=O)C4CC4)n[nH]c3n2)c1 [SB-710903], which “%Inh” value is on record?
Its value is 1%.
